# Where “and” joins values, the source holds several entries; their conditions need not be identical. Equal entries are not always repeated. Inconclusive results are not listed. A number with no mark means an inactive call. Calls of active or inactive are those of the source. The call rests on the fitted dose curve; in most records, active means well fitted inhibition curve with a large enough effect; inconclusive means small, poorly fitted or top-dose-only effect; inactive means flat fitted curve, though single readings scatter.
# Test system: CRL-7250
# Test: Cytotoxic Profiling of Annotated Libraries Using Quantitative High-Throughput Screening (AID 1296008); further: nearly all actives have a fitted effect of over 60% in size
# Conditions: Five cell lines viability, CellTiter-Glo ATP luminescence, 48-72 h; max response: hits give low values
# Procedure, shortened: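 Cells exposed to compounds for 48 or 72 hr at 37 degrees Celsius. Viability read as ATP-coupled luminescence with CellTiter-Glo after 10 min at room temperature.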
# On the % scale 0 is the no-effect control and ±100 the full control effect; potency means the concentration at half of the fitted maximal effect.
SMILES,outcome,max response,Potency
OC(CCN1CCCCC1)(c1ccccc1)C1CC2C=CC1C2 (centres undefined),inactive,,
Cc1ccccc1C(C(=O)NC1CCCC1)N(C(=O)Cn1cnc2ccccc21)c1cccc(F)c1 (centres undefined),,1.73%,
CNC(=O)c1ccccc1Sc1ccc2c(/C=C/c3ccccn3)n[nH]c2c1,,,5.8 µM (active)
CN(C)C(=O)c1ccc(S(=O)(=O)c2ccc(NC(=O)[C@@](C)(O)C(F)(F)F)c(Cl)c2)cc1,,,5.26 µM (active) and 5.8 µM (active)
CCOc1ccc(Cc2cc([C@@H]3O[C@H](CO)[C@@H](O)[C@H](O)[C@@H]3O)ccc2Cl)cc1,,-1.42%,
CCCC(CCC)C(=O)O,,-7.38% and -1.13%,
O=C(C1CC1)N1CC[C@@H](Cn2c(-c3ccc(-c4ccc5occc5c4)cc3)nc3cnccc32)C1,inactive,,
CS(=O)(=O)Oc1ccc2c(NC(N)=O)c(C(=O)c3ccc(Cl)cc3Cl)oc2c1,inactive,,
O=C(Nc1ccc(F)c(C(F)(F)F)c1)Nc1nnc(-c2ccncc2)s1,,2.14%,
C[C@H](NC(=O)Cc1cc(F)cc(F)c1)C(=O)N[C@@H]1C(=O)N(C)c2ccccc2-c2ccccc21,inactive,,
O=C(NOC[C@H](O)CO)c1ccc(F)c(F)c1Nc1ccc(I)cc1F,,,3.32 µM (active) and 3.66 µM (active)
Cc1cnc(NC(=O)C2=C(O)c3ccccc3S(=O)(=O)N2C)s1,inactive,,
COc1cccc2cc(-c3nc(C4CCC(C(=O)O)CC4)n4ncnc(N)c34)[nH]c12 (centres undefined),,,0.166 µM (active)
Cc1cc([C@@H](C)Nc2ccccc2C(=O)O)c2nc(N3CCOCC3)cc(=O)n2c1,,,3.82 µM (active)
CC(C)(N)C(=O)N[C@H](COCc1ccccc1)C(=O)N1CCC2(CC1)CN(S(C)(=O)=O)c1ccccc12,,-61%,
Cc1c(CN2CCN(C(=O)C(C)C)CC2)sc2c(N3CCOCC3)nc(-c3cnc(N)nc3)nc12,,,0.118 µM (active)
Nc1cccc(S(=O)(=O)N2CCCN(S(=O)(=O)c3ccc4c(c3)OCCO4)CC2)c1,,0.264%,
COc1ccc(-c2c(-c3ccc(O)cc3O)n[nH]c2C)cc1,,,30.3 µM (active)
OCCn1cc(-c2cnc3nnn(Cc4ccc5ncccc5c4)c3n2)cn1,,-20.1%,
CCOc1cc(C(=O)Nc2ccc(Cl)c(-c3nc4ccccc4[nH]3)c2)cc(OCC)c1OCC,inactive,,
Nc1ncnc2nc(-c3ccc(N4CCOCC4)nc3)cc(-c3cccc(Br)c3)c12,,0.286%,
CNCc1ccc(-c2[nH]c3cc(F)cc4c3c2CCNC4=O)cc1,inactive,,
COc1ccc(C2=N[C@H](c3ccc(Cl)cc3)[C@H](c3ccc(Cl)cc3)N2C(=O)N2CCNC(=O)C2)c(OC(C)C)c1,,,3.32 µM (active)
CN[C@@H](C)C(=O)N[C@H]1CCCC[C@H]2CC[C@@H](C(=O)N[C@@H](c3ccccc3)c3cn(CCCCc4ccc(CCCCn5cc([C@@H](NC(=O)[C@@H]6CC[C@@H]7CCCC[C@H](NC(=O)[C@H](C)NC)C(=O)N76)c6ccccc6)nn5)cc4)nn3)N2C1=O,,-4.97%,

# — PubChem BioAssay (NCATS)
